DAX1 inh-1: DAX1 (NR0B1) inhibitors, primary screen, cell-based, HEK293, Gal4-DAX1, luciferase luminescence; Nuclear receptor subfamily 0 group B member 1 (Homo sapiens), P51843; HEK293 Gal4-DAX1 luciferase reporter; inhibition, % at 6.75 µM; hit rate 0.99% among 340,000; AID 504766, 2011;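 active = inhibition above the mean over all tested compounds plus 3 SD, cut at about 4.2% in these data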;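 note: inhibition shows as a rise in luminescence from relieved DAX1 repression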
Target sequence (P51843 207-470 limits assumed): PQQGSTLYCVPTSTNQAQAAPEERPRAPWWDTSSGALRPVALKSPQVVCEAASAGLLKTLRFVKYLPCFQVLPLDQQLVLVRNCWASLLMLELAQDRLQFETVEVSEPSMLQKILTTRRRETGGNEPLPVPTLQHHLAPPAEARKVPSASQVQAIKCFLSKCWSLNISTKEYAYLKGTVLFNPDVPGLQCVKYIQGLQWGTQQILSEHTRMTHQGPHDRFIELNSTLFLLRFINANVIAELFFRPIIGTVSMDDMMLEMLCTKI
hgDAF-12 ag: H. glycines DAF-12 receptor agonists, primary screen, cell-based, luminescence, HEK293, GAL4 fusion, UAS-luciferase. activation, % at 6.8 µM. hit rate 1.8% among 370,000. HEK293 GAL4-hgDAF12 UAS-luciferase reporter, agonist luminescence; normalized to butyrate control. Nuclear hormone receptor DAF-12 (Heterodera glycines), GAL4 fusion. AID 687014, 2013;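 active = activation above a cutoff set at the mean of all screened compounds plus 3 SD, cut at about 10% in these data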
ssDAF12 agonist: S. stercoralis DAF-12 nuclear receptor activators, primary screen, cell-based, luminescence, HEK293, GRIP1 co-expression, lit1-tk-luc; Nuclear hormone receptor DAF-12 (Strongyloides stercoralis); HEK293 ssDAF-12/GRIP1 lit1-tk-luc reporter; % of 3 µM dafachronic acid response; activation, % at 6.8 µM; hit rate 1% among 370,000; AID 652126, 2013;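 active = activation above the mean over all tested compounds plus 3 SD, cut at about 0.9% in these data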
DAX1 inh-2: DAX1 (NR0B1) inhibitors on StAR promoter, primary screen, cell-based, luminescence, SF-1 (NR5A1), full-length DAX-1 | HEK293T StAR-luciferase reporter, SF-1/DAX-1 repression relief | hit rate 1.1% among 370,000 | inhibition, % at 6.8 µM;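 active = inhibition above the mean over all tested compounds plus 3 SD, cut at about 3.6% in these data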;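 note: higher inhibition means more luminescence from relief of DAX-1 repression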
hcDAF12 agonist: H. contortus DAF-12 nuclear receptor activators, primary screen, cell-based, luminescence, HEK293, lit1-tk-luc reporter | hit rate 1.4% among 370,000 | HEK293 hcDAF-12 lit1-tk-luc reporter; 0% DMSO, 100% Δ7-dafachronic acid | activation, % at 6.8 µM;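 active = activation above the mean of all tested compounds plus 3 SD, cut at about 5.5% in these data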
SMARCA2 activ: SMARCA2 (BRM) function activators, primary screen, cell-based, luminescence, high throughput; MG213 cells, MMTV-luciferase reporter, dexamethasone, overnight; activation, % at 9.1 µM; hit rate 1% among 370,000; in the data active = activation above about 7.8%
Large screens that a line does not name were inactive. Hits are enriched below; roughly 4.8% of the tested compounds scored in any of these assays.

Cc1ccc(-c2nnc(SCC(=O)Nc3ccc4c(c3)OCCO4)n2-c2ccc(Cl)cc2)cc1	none (no result: DAX1 inh-1)
COCCNC(=O)CSc1ccccc1C(=O)NCC1CCCCC1	DAX1 inh-1 6.6
COC(=O)c1ccccc1NC(=O)C12CCC(C)(C(=O)O1)C2(C)C (stereo unspecified)	ssDAF12 agonist 1.9
COc1ccc2cc3c(N)nn(C(=O)Cc4c[nH]c5ccccc45)c3nc2c1	hgDAF-12 ag 14
Cc1ccc2c(c1)N(C(=O)CCC(=O)N1CCC(C(N)=O)CC1)CCO2	ssDAF12 agonist 1.3
COc1ccc(CCC[C@H](CCC(=O)N(c2ccccc2)c2ccccc2)CCc2ccccc2)cc1	none (no result: DAX1 inh-1)
c1cncc(-c2nc(-c3cccs3)cs2)c1	hcDAF12 agonist 6.2
O=Cc1ccc2cccnc2n1	ssDAF12 agonist 2.0, hcDAF12 agonist 6.1
O=C(c1ccco1)n1c(=S)nc2ccccn21	hgDAF-12 ag 12, SMARCA2 activ 7.9
COc1ccccc1CCn1cnc(-c2ccc(Br)cc2)c1CC(C)C	none (no result: DAX1 inh-1)
C=CCN1C(=O)[C@@H](CC(=O)NCc2ccccc2)[C@]2(C(=O)OCC)CCCCC/C=C/12	none (no result: DAX1 inh-1)
COc1cc(Nc2cc(C)nc3ncnn23)cc(OC)c1OC	DAX1 inh-1 5.5
Cc1cc(-c2nn3c(C)nnc3s2)ccc1NC(=O)C(C)(C)C	hgDAF-12 ag 12
Clc1ccc(/C=N/NC(=Nc2ccccc2)c2ccccn2)c(Cl)c1	hgDAF-12 ag 12.1
CC(c1ccccc1)n1cc(C(=O)N2CCCN(Cc3ccccc3)CC2)nn1 (stereo unspecified)	none (no result: DAX1 inh-1)
O=C(Nc1ccccc1C(=O)Nc1ccccc1)c1ccccc1Br	none
COc1ccc(CCN(Cc2cccs2)S(=O)(=O)c2ccc(C)c(C)c2)cc1OC	none (no result: DAX1 inh-1)
Cc1nnc(SCc2cnc(-c3ccc(C(C)C)cc3)s2)n1C	hgDAF-12 ag 12.3, ssDAF12 agonist 1.5, hcDAF12 agonist 6.0
O=C(Nc1ccccc1)C1Cc2ccccc2CN1C(=O)c1ccco1 (stereo unspecified)	hgDAF-12 ag 12.7, ssDAF12 agonist 1.0, hcDAF12 agonist 6.3
O=C(Nc1nc(-c2ccccc2)c(C(=O)c2ccccc2)s1)c1ccc(S(=O)(=O)N2CCCCC2)cc1	hcDAF12 agonist 6.5
CC(C)CN1CCC(=O)N(CCOc2ccccc2)CC1	DAX1 inh-1 4.3
CC1=C(O)c2ccccc2C(=O)C1=O	none (no result: DAX1 inh-1)
Cc1cccnc1NC(=S)Nc1ncccc1C	DAX1 inh-1 4.8, hgDAF-12 ag 11.4
C=CCNCc1ccc(OC)cc1OC	none (no result: DAX1 inh-1)
S=c1[nH]nc(-c2cc(-c3ccco3)[nH]n2)n1-c1ccccc1Cl	none
COc1ccc(CN2CCC(CNC(=O)Nc3ccc(C)c(F)c3)CC2)cc1	none (no result: DAX1 inh-1)
O=C(NCC1CCCCC1)c1ccc(F)cc1Cl	DAX1 inh-1 7.4
CCCCCCn1c(SCCCC)nc2c1c(=O)[nH]c(=O)n2C	none
CCN(CCN1CCCC1)C(=O)c1cc(COc2ccccc2SC)on1	none
O=C(NCCc1ccccc1)C1CCCN1C(=O)Nc1ccc(F)cc1 (stereo unspecified)	DAX1 inh-1 5.1
CCCC(=O)Nc1ccc(C#Cc2ccccc2)cc1	hgDAF-12 ag 12.4
CCCCCCCCN1C(=O)[C@@H](CC(=O)N2CCCCC2)C[C@@]2(C(=O)OC)C1=C[C@H](C1CCCC1)O[C@@H]2C	none (no result: DAX1 inh-1)
O=C(CCN1C(=O)c2ccccc2C1=O)Nc1ccc(-c2nc3ccccc3s2)cc1	none
O=C(OCC#CCSc1nnc(-c2cccc3ccccc23)o1)c1sccc1Cl	none (no result: DAX1 inh-1, DAX1 inh-2, SMARCA2 activ)
CC(=O)C1=C(C)N(c2ccccc2)C(=O)C1(NS(=O)(=O)c1ccc(N)cc1)C(F)(F)F (stereo unspecified)	ssDAF12 agonist 1.5, hcDAF12 agonist 5.6
Cc1cccc(NC(=S)NNc2cccc(Cl)c2)c1	ssDAF12 agonist 1.0
O=C(Nc1ccc(F)cc1)OCc1cn(Cc2ccc(F)cc2F)nn1	none (no result: DAX1 inh-1)
CCOC(=O)[C@]12CCCC3=C1N(CCC3)C(=O)[C@@H](CC(=O)NCc1ccc(C)o1)C2	none (no result: DAX1 inh-1)
Cc1cccc(NC(=O)c2cnc3sccn3c2=O)c1C	hgDAF-12 ag 12.3, DAX1 inh-2 3.9 (no result: DAX1 inh-1)
O=C(O)/C=C/C(=O)Nc1ccccc1-c1ccccc1NC(=O)/C=C/C(=O)O	none
O=S1(=O)c2c(cccc2N2CC[C@@H](O)C2)O[C@H]2CCN1C2	none (no result: DAX1 inh-1)
O=C(OCC#CCSc1nnc(-c2cccc3ccccc23)o1)c1ccc(SC(F)(F)F)cc1	none (no result: DAX1 inh-1, DAX1 inh-2, SMARCA2 activ)
Cc1ccc(Cn2cc(CN3[C@@H](Cc4ccccc4)COc4cc(Br)ccc4S3(=O)=O)nn2)cc1	none (no result: DAX1 inh-1)
COc1ccc(CCNC(=S)NC(=O)c2c(-c3ccccc3Cl)noc2C)cc1OC	none (no result: DAX1 inh-1)
COc1ccc(Cl)cc1NC(=O)COC(=O)C1COc2ccccc2O1 (stereo unspecified)	ssDAF12 agonist 1.0
COc1ccc(OC)c(/C=C/C(=O)Nc2ccc(OC)nc2)c1	DAX1 inh-1 5.6
Clc1cccc(CNC2CCC23CCCCC3)c1 (stereo unspecified)	none (no result: DAX1 inh-1, DAX1 inh-2, SMARCA2 activ)
CCCCCc1cccc2[nH]cc(-c3ccccc3)c12	none (no result: DAX1 inh-1)
CCOC(=O)C1=NOC2(C1)C(=O)Nc1c(Cl)cccc12 (stereo unspecified)	hcDAF12 agonist 5.7 (no result: DAX1 inh-1)
Cc1cc(C(=O)NCCCN(C)C)c2ccccc2n1	none
CC(=O)N1C[C@@H](CO)[C@@H](N(C)C(=O)Nc2cccc3ccccc23)C[C@H]1c1ccccc1	none (no result: DAX1 inh-1)
CCOC(=O)Cc1csc(NC(=O)c2ccc(C)o2)n1	none
CCOC(=O)c1cc(-c2ccccc2)n(CCC(=O)O)c1C	DAX1 inh-1 4.4
